Among the data in PubChem BioAssay AID1020 (Sanford-Burnham Center for Chemical Genomics, 2008) are inhibition values, retold here.

Hit rate of the full screen: of about 200,000 compounds, about 240 (0.12%) were called active. Rule as the data show it: active = inhibition above about 50%; inactive = the rest. For the sample, actives were picked, then their nearest neighbours and some compounds at random.

This experiment concerns glucose-6-phosphate dehydrogenase [Leuconostoc mesenteroides]. The experiment in a line: L. mesenteroides G6PDH inhibitors, counter-screen for G6PDH-coupled screening assays, biochemical, Leuconostoc mesenteroides enzyme (AID 1020). Conditions: Purified L. mesenteroides G6PDH, diaphorase/resazurin coupled fluorescence, 45 min; at 5 µM; hits give high values. Background: The purpose of a counterscreen is to sort out artefacts and off-target activity.
One may read the inhibition as the change of the read-out against control, counted positive when it falls. As for `CC(=O)Nc1ccc(S(=O)(=O)N(CCc2ccccc2)CC(=O)N/N=C/c2ccc(C(=O)O)cc2)cc1`, the inhibition was 6.2% (inactive). With `O=C(Nc1ccc(-c2ccc3nncn3n2)cc1)C1CCCCC1`, the inhibition was 3.6% (inactive). As for `O=C(CSc1nnc(SCc2ccc(Cl)cc2)s1)N/N=C/c1ccccc1Cl`, the figure is -21.5% (inactive); as for `CCOC(=O)N1CCN(C(c2cccnc2)c2ccc3cccnc3c2O)CC1` (stereo unspecified), 23.8% (inactive); as for `Cc1cccc(OCCC(=O)Nc2cc(S(=O)(=O)N3CCCCC3)ccc2N2CCOCC2)c1`, 5.4% (inactive). As for `Cc1nc(N)c(Br)c(C)c1Br`, the figure is 4% (inactive).

`COC(=O)c1ccc(NC(=S)NN2CCOCC2)cc1`: the inhibition was -2.2% (inactive). As for `O=[N+]([O-])c1cc(S(=O)(=O)CCCN2CCOCC2)ccc1F`, the figure is 10.3% (inactive); as for `CCN(CCCNC(=O)CSc1cc(=O)n(C)c2cc(Cl)ccc12)Cc1ccccc1`, -6.2% (inactive); as for `Cc1nnnn1/C(=C\c1ccccc1)C(=O)OCC(=O)N1CC2(C)CC1CC(C)(C)C2` (stereo unspecified), -6.6% (inactive). As for `CCOC(=O)C1CN(S(=O)(=O)c2ccc(F)cc2)C1`, the figure is 4.5% (inactive); as for `CC(=O)Oc1cc2c(C(=O)NCCN3CCOCC3)c(C)oc2c2ccccc12`, 51% (active); as for `Cc1ccc(C(=O)c2ccc(N3CCN(C)CC3)c([N+](=O)[O-])c2)cc1`, 9.1% (inactive). In the case of `ClC1(Cl)CC1CSc1ncn[nH]1` (stereo unspecified), the inhibition was 10.4% (inactive). In the case of `O=C(COc1ccc(S(=O)(=O)NCc2ccccc2)cc1)N1CCOCC1`, the inhibition is 4.2% (inactive). The figure for `O=C(c1ccccc1-c1ccccc1)N1CCOCC1` is 1.2% (inactive); for `Cc1ccc(O)c(-c2cc(C(=O)Nc3c(C)n(C)n(-c4ccccc4)c3=O)[nH]n2)c1` it is 4% (inactive); for `CCn1c(=S)[nH]c2sc3c(c2c1=O)CCCCC3` it is -4.4% (inactive). The figure for `CCN1CCN(C(=O)c2ccc(CN(c3ccc(C)c(C)c3)S(C)(=O)=O)cc2)CC1` is 4.1% (inactive).

For the molecule `COc1ccc(-n2cc(CN(C)Cc3n[nH]c(=O)[nH]3)c(-c3cccc(F)c3)n2)cc1`, the inhibition is 19.5% (inactive). As for `Cc1csc(Nc2ccc(Cl)cc2)[n+]1-c1ccc(Cl)cc1`, the figure is -4% (inactive); as for `COCCCNC(=O)Cn1c(=O)n(Cc2ccccc2Cl)c(=O)c2cc(OC)c(OC)cc21`, 4.4% (inactive). As for `O=C(/C=C/c1ccccc1[N+](=O)[O-])OC1CCCCC1=O` (stereo unspecified), the figure is 3% (inactive); as for `CCOC(=O)/C=C/C(=O)OCC(=O)NC(c1ccccc1)c1ccccc1`, 9.9% (inactive); as for `Cc1ccc(N2C(=O)SC(N(CC(=O)O)c3ccc(C)cc3)C2=O)cc1` (stereo unspecified), 21.1% (inactive). Turning to `Cc1nc2ccc(NC(=S)N3CCC(C)CC3)cc2nc1C`, the inhibition is 29.3% (inactive). The figure for `Cc1ccc2cc(C)c(N3CCC(C)CC3)nc2c1` is 12.3% (inactive); for `OC(COCc1ccco1)CN1CCN(c2ccccc2)CC1` (stereo unspecified) it is 12.4% (inactive); for `CCOC(=O)Cc1cc(=O)[nH]c(=O)[nH]1` it is 4.9% (inactive). As for `CCCCS(=O)c1snnc1C` (stereo unspecified), the inhibition was 7.1% (inactive). As for `COc1cc(C=O)c(Br)cc1OCC(=O)NCc1ccccc1`, the figure is 6.7% (inactive).

Regarding `O=C(COc1cc(Cl)c(Cl)cc1Cl)NCCc1ccccn1`, the inhibition is 12.4% (inactive). Take `CC1(C)C2CC=C(/C=N/NC(=O)c3ccc(Cl)cc3)C1C2` (stereo unspecified): the inhibition was 6.3% (inactive). The figure for `O=C(COc1ccc(NC(=O)c2ccccc2[N+](=O)[O-])cc1)c1ccc(F)cc1` is 8.6% (inactive); for `COc1ccc(C(=O)C2CCCN(C(=O)c3cc4nc(C)cc(C)n4n3)C2)cc1F` (stereo unspecified) it is 0.8% (inactive). As for `Cc1nc2scc(-c3cccs3)c2c(=O)n1N`, the figure is 0% (inactive).

Consider `COC(=O)C1=NNC2(c3ccc(C)cc3)C(=O)N(c3cccc(C)c3C)C(=O)C12` (stereo unspecified), for which the inhibition is 5.9% (inactive). As for `CCO[C@H]1OC(C(=O)Nc2ccccc2)=C[C@@H](C2CC2)[C@@H]1CCCO`, the figure is 10.9% (inactive); as for `COc1ccc(/C=N/S(=O)(=O)c2ccccc2)cc1OC`, 8.4% (inactive). The figure for `Cc1ccc(COc2ccc(C(=O)NN)cc2)cc1` is 10.9% (inactive); for `Cc1nn(-c2ccccc2)c(C)c1/C=N/NC(=O)CSc1nc2ccccc2c(=O)n1-c1ccccc1` it is -5.5% (inactive); for `CCNC(=O)c1ccc(OCC(=O)Nc2ccc(F)cc2)c(OC)c1` it is 0% (inactive). Consider `COc1ccc(-c2cc(C(=O)NC(Cc3c[nH]c4ccccc34)C(=O)O)c(C)o2)cc1OC` (stereo unspecified), for which the inhibition was 6.7% (inactive). The figure for `COc1cc(NC(=S)NNC(=O)CC(C)C)c(OC)cc1Cl` is -0.9% (inactive); for `O=C(COC(=O)CSc1nnc(-c2ccc(Cl)cc2)o1)Nc1cc(Cl)cc(Cl)c1` it is -35.2% (inactive). As for `CC(C)N1C(=O)N(c2ccccc2)C(C)(O)CC1(C)C` (stereo unspecified), the figure is 5.1% (inactive); as for `CC(C)(C)CC(=O)Nc1nnc(SCC(=O)NCc2cccs2)s1`, 10.3% (inactive); as for `COc1ccc(/C=C2/C(=O)OCc3cc(OC)c(OC)cc32)c(OC)c1`, -2.8% (inactive).

`OC(c1nnc(-c2ccccc2)o1)c1cccs1` (stereo unspecified): the inhibition is 10.6% (inactive). As for `COc1cc(C(=O)NCc2ccc(-n3cccc3)cc2)cc(OC)c1OC`, the figure is 12.2% (inactive). The figure for `NS(=O)(=O)c1ccc(NC(=O)COC(=O)C2(c3ccc(F)cc3)CCCC2)cc1` is 16.5% (inactive); for `Cc1ccc(C(=O)NC(=S)NCc2cccnc2)cc1` it is -1.6% (inactive).

As to `O=C1Nc2ccc([N+](=O)[O-])cc2C1=Nc1cccc(CO)c1`, the inhibition was 46.7% (inactive).

Turning to `Cc1nn2cc(-c3ccc(Cl)cc3)cnc2c1Br`, the inhibition was -0.7% (inactive).

Regarding `Oc1c(C(c2ccccn2)N2CCOCC2)ccc2cccnc12` (stereo unspecified), the inhibition was 50.6% (active). In the case of `CCO[C@H]1OC(C(=O)N2CCOCC2)=C[C@@H](c2ccc3c(c2)OCO3)[C@@H]1CCCO`, the inhibition is 9.9% (inactive). `CC(O)c1cccc(NC(=O)Cc2cccc3ccccc23)c1` (stereo unspecified): the inhibition is 0.6% (inactive). The figure for `Cc1[nH]c2ccccc2c1-c1ccc(Cl)nn1` is 6.2% (inactive); for `CC(=O)n1cc([C@H]2C=C(C(=O)N3CCOCC3)O[C@@H](OCc3ccc(CO)cc3)C2)c2ccccc21` it is 13.3% (inactive). As to `CCNC(=S)N(CCc1c(C)[nH]c2ccc(C)cc12)Cc1ccco1`, the inhibition was 13.2% (inactive). In the case of `C/C(=N\OC(=O)c1ccccc1)c1c(C)nc2cc(C)ccn12`, the inhibition is 1.1% (inactive). The figure for `COc1ccc(N2CCN(C(=O)c3ccc4c(Cl)c5c(nc4c3)CCCC5)CC2)cc1` is 17.9% (inactive); for `CCCN(CCC)CCCNC(=O)CNC(=O)c1nn(-c2ccc(OC)cc2)c(=O)c2ccccc12` it is 6% (inactive). As for `CCC(C)NCCOCCOc1ccc(Br)cc1C` (stereo unspecified), the figure is 6.6% (inactive); as for `COc1ccccc1CNC(=O)C1Cc2ccccc2C(=O)O1` (stereo unspecified), 14.2% (inactive). The figure for `CC[N+]1(CC)CC2=Cc3ccccc3CC2C1` (stereo unspecified) is 0.9% (inactive); for `CC(C)CC[n+]1ccn(C2=C([O-])c3ccccc3C(=O)/C2=N\S(=O)(=O)c2ccccc2)c1` it is 52.9% (active).

As to `CC(=O)N1c2ccccc2N(Cc2ccc([N+](=O)[O-])cc2)C(=O)C1(C)C`, the inhibition is 4.5% (inactive). As for `O=C(NC1CCCC1)C(NS(=O)(=O)c1ccc(Br)s1)c1ccccc1` (stereo unspecified), the figure is 15.8% (inactive); as for `O=[N+]([O-])c1ccc(NCCCO)c(C(F)(F)F)c1`, 1.5% (inactive); as for `COc1ccc(C)cc1NC(=O)C(OC(=O)c1cccc(S(=O)(=O)N(C)c2ccccc2)c1)c1ccccc1` (stereo unspecified), 0.4% (inactive). The figure for `CCOc1ccccc1N1CCN(C(=O)COc2ccc3c(C)cc(=O)oc3c2)CC1` is 1.2% (inactive). The figure for `COc1ccc(Cn2c(-c3ccc(Cl)cc3)c[n+]3ccccc23)cc1` is -9.3% (inactive); for `CCOC(=O)c1c(C)[nH]c(C2=NNC(=NC(C)COC)SC2)c1C` (stereo unspecified) it is -0.8% (inactive); for `CCOC(=O)c1c(NC(=O)CNC2CCCc3ccccc32)sc(C(N)=O)c1C` (stereo unspecified) it is 2.5% (inactive).

In the case of `COC(=O)c1ccc(NC(=O)c2cc(Cl)ccc2OC)cc1`, the inhibition is 0.4% (inactive). As for `CCOc1cc(C(=O)OCC(=O)Nc2cccc(C)c2)ccc1OCC(=O)N1CCOCC1`, the figure is -19.1% (inactive); as for `COc1ccc(CC2(CO)CCN(Cc3cnn(C)c3)CC2)cc1`, 0.2% (inactive); as for `NC1=NN(c2cccc(C(=O)O)c2)C(=O)C1`, 19.2% (inactive). With `Cc1cc(C)c(NC(=O)C[N+](C)(C)CC(O)COc2cccc3ccccc23)c(C)c1` (stereo unspecified), the inhibition is -0.6% (inactive).

On to `COC(=O)c1nc(NC(=O)c2ccc(F)cc2)n[nH]1`, for which the inhibition is -4.4% (inactive).

With `Cc1cc(/C=N/NC(=O)c2cccnc2)c(C)n1CC(C)C`, the inhibition is 2.9% (inactive). The figure for `CCOC(=O)C1=C(C)OC(N)=C(C#N)C1c1cncc(-c2ccc(F)cc2)c1` (stereo unspecified) is 14.8% (inactive); for `COC1=CCC2([N+](=O)[O-])CN(CC(=O)O)CC1([N+](=O)[O-])C2` (stereo unspecified) it is -3.5% (inactive). As for `C=CCn1c(CCNC(=O)c2ccccc2F)nnc1SCC(=O)Nc1ccc(OC)cc1`, the figure is 0.9% (inactive); as for `CC(=O)Oc1c(C(=O)c2nnc(C)o2)c(=O)n(Cc2ccccc2)c2ccccc12`, 2.5% (inactive). The figure for `CCOc1cc(NS(=O)(=O)c2ccc(OC)cc2)c(OCC)cc1NC(C)=O` is 6.7% (inactive); for `O=C(COC(=O)c1cnccn1)Nc1cccc2ccccc12` it is 4.3% (inactive); for `O=C(NCCN1CCOCC1)c1cc(Sc2cccc(Cl)c2)nc2ccccc12` it is -13.7% (inactive). In the case of `O=C(/C=C/c1ccc(Cl)cc1)Nc1ccc(Br)cn1`, the inhibition is 7.2% (inactive). As for `CC1(C)CC(=O)C2=C(C1)Nc1cc(C(=O)c3ccccc3)ccc1NC2c1ccccn1` (stereo unspecified), the figure is 8.9% (inactive).

On to `Cc1ccc(C(=O)N2CC(=O)Nc3ccccc32)o1`, for which the inhibition is 2.3% (inactive). As for `O=C1CSC(=S)N1/N=C/c1ccc(O)c([N+](=O)[O-])c1`, the figure is 5.2% (inactive).

As to `O=C(Nc1ccc(N2CCN(C(=O)c3cccs3)CC2)cc1)c1cccnc1Cl`, the inhibition was 5.3% (inactive). The figure for `CC(C)CNC(=S)NC(=O)c1ccc(Cl)cc1` is 4.7% (inactive); for `O=C(N/N=C/c1ccc(OCc2ccccc2)cc1)c1ccc(O)cc1` it is 4.1% (inactive). As for `O=c1c([N+](=O)[O-])cccn1Cc1ccc(F)cc1Cl`, the figure is 8% (inactive); as for `CCC(C)(C)NC(=O)C1c2ccccc2Oc2ccccc21`, 3.6% (inactive); as for `CCC(C)(C)c1ccc(OCC(=O)N(C)C)c(C(C)(C)CC)c1`, -0.6% (inactive). The figure for `Cc1ccc(NC(=O)OCCNC(=O)c2ccncc2)cc1` is 7.9% (inactive); for `O=C(NCc1ccccc1Cl)C1CCN(S(=O)(=O)N2CCOCC2)CC1` it is 4.2% (inactive); for `O=C(N/N=C/c1ccccn1)C12CC3CC(CC(C3)C1)C2` it is 1.5% (inactive).

Consider `CCc1n[nH]c(=S)n1/N=C/c1c[nH]c2ccc(Br)cc12`, for which the inhibition was -2.8% (inactive).

Take `O=C(CN1C(=O)c2cccc3cccc(c23)C1=O)N1CCCCC1`: the inhibition is -0.3% (inactive). Regarding `COC(=O)c1ccc(NC(=O)CSc2nncc3ccc(OC)c(OC)c23)cc1`, the inhibition was 2.5% (inactive). For `Cc1cc(C)cc(C(=O)N2CCN=C2SCc2ccc([N+](=O)[O-])cc2)c1`, the inhibition was -0.2% (inactive).

Take `CCOc1ccccc1NC(=O)C1CCCN(C(=O)Nc2ccccc2)C1` (stereo unspecified): the inhibition was 4.5% (inactive). The figure for `Cc1nc2sc(C(c3ccco3)N3CCOCC3)c(O)n2n1` (stereo unspecified) is -0.1% (inactive); for `OCCNCCOc1ccc(Cl)c(Cl)c1` it is 3.7% (inactive); for `COc1ccc(C(C(=O)NC2CCCCC2)N(C(=O)Cc2c[nH]c3ccccc23)c2ccccc2)cc1OC` (stereo unspecified) it is 14.4% (inactive). As for `C=CCn1c(CCNC(=O)c2cccs2)n[nH]c1=S`, the figure is 10.1% (inactive).
